The values below come from PubChem BioAssay AID2205 (University of Pittsburgh Molecular Library Screening Center, 2009).

Molecules are shown by their SMILES. The whole screen tested about 200,000 compounds, of which about 1,600 (0.8%) were called active.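 Rule for the calls: active = plate Z-score above 3 for both tubulin-high and condensed-nucleus cell shares, with cell loss under 80%, at 10 µM; inactive = the rest, inconclusive results apart.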 For the sample, actives were picked, then their nearest neighbours and some compounds at random.

A short description of this assay: tubulin staining increase by stabilizing compounds – imaging, high-content imaging, primary screen (AID 2205).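 For % tubulin-high responders: anti alpha tubulin signal scored within the nucleus-defined area of each cell.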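 For toxicity: 0% = mean cell density of plate MIN control wells and 100% = no cells.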 The conditions noted are these: HeLa tubulin immunostaining HCS, 24 h, at 10 µM; % Hoechst-high responders: measured here: nuclear condensation Hoechst responders, stronger effect = higher value; % tubulin-high responders: stronger effect = higher value; toxicity: measured here: cytotoxicity by cell density.
As for `C[N+]12CN3CN(CN(C3)C1)C2`, the % Hoechst-high responders was found to be 0.953%, the % tubulin-high responders was 7.11% (inactive) and the toxicity is 4.73%.
Taken in the same sequence, the figures for `COc1cc(-n2c(=S)[nH]c3ccc(C)cc3c2=O)c(Cl)cc1Cl` were 23.7%, 12.4% (active) and 29%.
In the case of `CN1CCN(C(=O)COc2ccc(C(C)(C)C)cc2Br)CC1`, the % Hoechst-high responders came out at 1.35%, the % tubulin-high responders was 1.46% (inactive) and the toxicity is 9.25%.
For `Cc1cccc(-n2c(C)nc3cc(C(=O)N4CCC5(CC4)OCCO5)ccc32)c1`, the % Hoechst-high responders stood at 32.4%, the % tubulin-high responders was 48.1% (active) and the toxicity is 34.2%.
Turning to `O=C(O)CCn1cc(C=C2C(=O)NC(=S)NC2=O)c(-c2cccc(Br)c2)n1`, the % Hoechst-high responders is 1.76%, the % tubulin-high responders was 1.65% (inactive) and the toxicity was found to be 3.44%.
Taken in the same sequence, the figures for `Cc1cc(C)cc(NC(=S)NC2CC3CCCC(C2)N3Cc2cccs2)c1` (stereo not given) were 1.98%, 3.91% (inactive) and 8.8%.
For `Cc1ccc(-c2cc(C(=O)N3CCC4(CC3)OCCO4)no2)cc1` the same measures were 2.17%, 2.98% (inactive) and 5.89%.
Turning to `O=C(c1cc(-c2ccncc2)nc2ccccc12)N1CCC2(CC1)OCCO2`, the % Hoechst-high responders was 1.52%, the % tubulin-high responders was 3.12% (inactive) and the toxicity was 6.16%.
Regarding `CC(Cc1cccs1)NCc1ccc(Cl)cc1` (stereo not given), the % Hoechst-high responders is 2.36%, the % tubulin-high responders is 3.24% (inactive) and the toxicity stood at 0.83%.
Taken in the same sequence, the figures for `Cc1cccc2c(CCN)c[nH]c12` were 2.2%, 2.61% (inactive) and 4.06%.
